Source: the supplement of paper PMC10849652
About 7,900 targets were measured; listed, in parts, are those with a hit and a random draw of the rest. About 0.6% of all pairs of compound and target were hits. Unmarked numbers belong to inactive results.

Assays:
Assay in all cases: log2 fold change, soluble protein after heating vs DMSO (PISA); higher = thermal stabilisation; K562 cells, 10 uM, 30 min; active = over 0.2 and 3.5 SD of the protein, either way, in both replicates (recomputed)
[1] = compound: CC[C@@H]1C(=O)N(C)c2cnc(Nc3ccc(C(=O)NC4CCN(C)CC4)cc3OC)nc2N1C1CCCC1
How it was run: (§1)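 Quantification of soluble protein used TMTpro 16plex LC-MS/MS, with channel sums equalised. Samples were the supernatant after 21,000xg for 90 min of pooled aliquots from K562 cells (2×10^6 cells/mL) treated with 10 μM compound for 30 min, heated for 3 min over 48°C-58°C, and extracted in PBS with 0.5% NP-40 at 4°C. Values, from duplicates, describe thermal stability against control samples on a log2 fold-change scale.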

[2] = compound: CC[C@@H]1C(=O)N(C)c2cnc(Nc3ccc(C(=O)N[C@H]4CC[C@H](N5CCN(CC6CC6)CC5)CC4)cc3OC)nc2N1C(C)C [volasertib]
How it was run: as §1

[3] = compound: CC[C@H](C)N1C=C(C2=C(C=C(C=C21)C3=CN=C(C=C3)N4CCNCC4)C(=O)NCC5=C(C=C(NC5=O)C)C)C
How it was run: as §1

[4] = compound: CC[C@H](C)[C@@H](C(=O)N[C@@H]([C@@H](C)O)C(=O)N[C@@H](CC(C)C)C(=O)[C@]1(CO1)C)NC(=O)[C@H]([C@@H](C)CC)N(C)C(=O)C [epoxomicin]
How it was run: as §1

[5] = compound: CCn1c(C(=O)N(C2CC2)C2CC2)cc2c3c(ncn3C)c(Nc3cc(C)n(C)n3)nc21
How it was run: as §1

[6] = compound: CCn1cc(-c2ccnc3[nH]c(-c4cccc(CN(C)C)c4)cc23)c(-c2ccc(NC(=O)N(C)C)cc2)n1
How it was run: as §1

[7] = compound: CN(C)CC(=O)Nc1ccc2[nH]c(=O)c3ccccc3c2c1
How it was run: as §1

[8] = compound: CN(CCOC1=CC=C(C=C1)C[C@H]2C(=O)NC(=O)S2)C3=CC=CC=N3 (racemic) [rosiglitazone]
How it was run: as §1

[9] = compound: CN1C2=C(C3=C1C(=O)N(N=C3)CC4=CC(=CC=C4)N)SC(=C2)S(=O)C
How it was run: as §1

[10] = compound: CN1CCC(CNc2ccc3ncc(-c4cccc(OC(F)(F)F)c4)n3n2)CC1
How it was run: as §1

[11] = compound: CN1CCN(CCOc2cc(OC3CCOCC3)c3c(Nc4c(Cl)ccc5c4OCO5)ncnc3c2)CC1 [saracatinib]
How it was run: as §1

[12] = compound: CN1CCN(c2nc(C3=C(c4c[nH]c5ccccc45)C(=O)NC3=O)c3ccccc3n2)CC1 [sotrastaurin]
How it was run: as §1

[13] = compound: CN1CC[C@H](c2c(O)cc(O)c3c(=O)cc(-c4ccccc4Cl)oc23)[C@H](O)C1 [alvocidib]
How it was run: as §1

[14] = compound: CN1CCc2c(c3ccccc3n2Cc2ccc(C(=O)NO)cc2)C1 [Tubastatin A]
How it was run: as §1

[15] = compound: CNC(=O)C1=CC=CC=C1NC2=NC(=NC=C2Cl)NC3=C(C=C(C=C3)N4CCOCC4)OC
How it was run: as §1

[16] = compound: CNC(=O)c1ccc(Nc2ncc(C(F)(F)F)c(NCc3nccnc3N(C)S(C)(=O)=O)n2)cc1 [defactinib]
How it was run: as §1

[17] = compound: CNCc1ccc(-c2[nH]c3cc(F)cc4c3c2CCNC4=O)cc1 [rucaparib]
How it was run: as §1

[18] = compound: CNc1nc(-c2ccc3c(N)n[nH]c3c2)cc(N2C[C@@H](C(=O)NC3CCCCC3)CC[C@H]2C)n1
How it was run: as §1

[19] = compound: COC(=O)N[C@@H](C)CNc1nccc(-c2cn(C(C)C)nc2-c2cc(Cl)cc(NS(C)(=O)=O)c2F)n1 [encorafenib]
How it was run: as §1

[20] = compound: COC(=O)[C@H](CCSC)NC(=O)C1=C(C=C(C=C1)NC[C@H](CS)N)C2=CC=CC=C2
How it was run: as §1

Chain of UniProt Q15061 (Q15061 whole entry, looked up): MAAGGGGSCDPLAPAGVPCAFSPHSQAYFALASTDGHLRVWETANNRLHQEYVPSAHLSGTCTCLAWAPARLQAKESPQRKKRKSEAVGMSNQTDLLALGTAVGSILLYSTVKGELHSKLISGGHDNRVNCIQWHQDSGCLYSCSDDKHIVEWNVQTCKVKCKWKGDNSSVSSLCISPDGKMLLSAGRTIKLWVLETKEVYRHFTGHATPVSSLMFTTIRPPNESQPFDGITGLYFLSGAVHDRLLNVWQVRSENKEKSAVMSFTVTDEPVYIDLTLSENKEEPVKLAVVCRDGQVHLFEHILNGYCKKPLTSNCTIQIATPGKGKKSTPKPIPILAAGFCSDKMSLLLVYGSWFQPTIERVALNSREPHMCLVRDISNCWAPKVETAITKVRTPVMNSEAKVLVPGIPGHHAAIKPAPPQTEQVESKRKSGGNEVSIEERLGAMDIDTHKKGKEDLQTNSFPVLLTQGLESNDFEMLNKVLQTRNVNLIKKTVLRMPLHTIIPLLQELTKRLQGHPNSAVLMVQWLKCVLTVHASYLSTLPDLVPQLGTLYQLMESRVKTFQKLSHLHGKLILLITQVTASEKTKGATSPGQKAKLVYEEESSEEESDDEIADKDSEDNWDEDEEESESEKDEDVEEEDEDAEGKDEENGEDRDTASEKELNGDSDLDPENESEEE
Chain of UniProt Q7L0Y3 (Q7L0Y3 whole entry, looked up): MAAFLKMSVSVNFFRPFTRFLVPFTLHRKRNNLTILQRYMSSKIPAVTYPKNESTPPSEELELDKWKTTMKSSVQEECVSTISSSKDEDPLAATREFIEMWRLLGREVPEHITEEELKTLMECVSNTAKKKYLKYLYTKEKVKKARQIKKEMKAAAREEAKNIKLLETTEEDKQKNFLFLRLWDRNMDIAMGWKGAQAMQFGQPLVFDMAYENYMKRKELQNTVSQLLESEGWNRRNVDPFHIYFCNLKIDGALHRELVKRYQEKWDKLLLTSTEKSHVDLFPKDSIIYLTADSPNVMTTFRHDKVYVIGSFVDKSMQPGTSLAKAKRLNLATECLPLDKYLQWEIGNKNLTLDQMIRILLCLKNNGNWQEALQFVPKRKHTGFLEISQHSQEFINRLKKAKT
Chain of UniProt Q9HAD4 (Q9HAD4 whole entry, looked up): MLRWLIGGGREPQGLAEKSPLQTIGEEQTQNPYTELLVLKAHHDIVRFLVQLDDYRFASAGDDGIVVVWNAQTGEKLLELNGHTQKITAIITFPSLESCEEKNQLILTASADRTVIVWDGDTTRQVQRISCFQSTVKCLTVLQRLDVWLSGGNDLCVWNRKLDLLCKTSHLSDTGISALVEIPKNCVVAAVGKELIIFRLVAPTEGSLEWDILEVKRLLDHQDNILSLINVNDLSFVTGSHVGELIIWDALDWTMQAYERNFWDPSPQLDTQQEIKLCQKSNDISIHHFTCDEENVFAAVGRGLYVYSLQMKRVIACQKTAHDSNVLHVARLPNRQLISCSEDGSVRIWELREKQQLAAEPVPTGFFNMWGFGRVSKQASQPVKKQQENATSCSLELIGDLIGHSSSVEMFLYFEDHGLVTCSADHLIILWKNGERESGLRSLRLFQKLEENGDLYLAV
Chain of UniProt Q6ZXV5 (Q6ZXV5 whole entry, looked up): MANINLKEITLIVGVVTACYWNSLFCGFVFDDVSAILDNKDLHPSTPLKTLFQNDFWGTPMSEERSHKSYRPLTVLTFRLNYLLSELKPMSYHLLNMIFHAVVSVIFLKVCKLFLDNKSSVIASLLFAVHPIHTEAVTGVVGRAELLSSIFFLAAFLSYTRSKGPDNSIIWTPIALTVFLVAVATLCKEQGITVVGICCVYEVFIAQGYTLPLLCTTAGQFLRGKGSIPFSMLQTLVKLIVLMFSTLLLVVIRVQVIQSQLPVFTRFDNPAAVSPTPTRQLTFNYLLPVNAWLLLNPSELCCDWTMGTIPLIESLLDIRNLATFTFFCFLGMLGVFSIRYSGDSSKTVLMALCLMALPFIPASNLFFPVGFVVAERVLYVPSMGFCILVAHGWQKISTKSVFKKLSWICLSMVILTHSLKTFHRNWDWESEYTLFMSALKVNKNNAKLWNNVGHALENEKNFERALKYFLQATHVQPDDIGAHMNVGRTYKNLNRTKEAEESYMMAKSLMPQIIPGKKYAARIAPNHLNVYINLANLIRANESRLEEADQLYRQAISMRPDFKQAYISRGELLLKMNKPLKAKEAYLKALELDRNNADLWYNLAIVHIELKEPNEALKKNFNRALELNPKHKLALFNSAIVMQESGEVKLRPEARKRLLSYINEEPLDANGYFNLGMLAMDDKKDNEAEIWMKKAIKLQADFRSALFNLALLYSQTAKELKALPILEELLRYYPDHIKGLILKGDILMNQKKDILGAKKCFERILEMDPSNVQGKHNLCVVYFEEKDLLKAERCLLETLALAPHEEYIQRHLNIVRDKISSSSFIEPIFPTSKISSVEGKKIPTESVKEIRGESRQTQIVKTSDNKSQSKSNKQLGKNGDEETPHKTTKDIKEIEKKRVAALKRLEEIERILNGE
Chain of UniProt Q96FX7 (Q96FX7 whole entry, looked up): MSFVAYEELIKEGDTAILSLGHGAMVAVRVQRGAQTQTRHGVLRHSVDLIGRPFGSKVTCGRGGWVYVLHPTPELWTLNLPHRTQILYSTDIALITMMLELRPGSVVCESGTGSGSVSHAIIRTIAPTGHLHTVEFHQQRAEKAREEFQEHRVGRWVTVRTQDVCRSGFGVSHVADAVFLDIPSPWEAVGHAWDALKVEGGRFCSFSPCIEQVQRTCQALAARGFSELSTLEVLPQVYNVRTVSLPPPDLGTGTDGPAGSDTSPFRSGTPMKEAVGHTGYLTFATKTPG
Chain of UniProt Q99757 (Q99757 whole entry, looked up): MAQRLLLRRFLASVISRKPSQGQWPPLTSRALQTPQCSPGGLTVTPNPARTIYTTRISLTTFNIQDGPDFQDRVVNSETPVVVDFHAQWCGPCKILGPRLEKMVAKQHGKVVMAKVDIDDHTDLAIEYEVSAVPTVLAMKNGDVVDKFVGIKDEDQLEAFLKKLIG
Chain of UniProt Q96K49 (Q96K49 whole entry, looked up): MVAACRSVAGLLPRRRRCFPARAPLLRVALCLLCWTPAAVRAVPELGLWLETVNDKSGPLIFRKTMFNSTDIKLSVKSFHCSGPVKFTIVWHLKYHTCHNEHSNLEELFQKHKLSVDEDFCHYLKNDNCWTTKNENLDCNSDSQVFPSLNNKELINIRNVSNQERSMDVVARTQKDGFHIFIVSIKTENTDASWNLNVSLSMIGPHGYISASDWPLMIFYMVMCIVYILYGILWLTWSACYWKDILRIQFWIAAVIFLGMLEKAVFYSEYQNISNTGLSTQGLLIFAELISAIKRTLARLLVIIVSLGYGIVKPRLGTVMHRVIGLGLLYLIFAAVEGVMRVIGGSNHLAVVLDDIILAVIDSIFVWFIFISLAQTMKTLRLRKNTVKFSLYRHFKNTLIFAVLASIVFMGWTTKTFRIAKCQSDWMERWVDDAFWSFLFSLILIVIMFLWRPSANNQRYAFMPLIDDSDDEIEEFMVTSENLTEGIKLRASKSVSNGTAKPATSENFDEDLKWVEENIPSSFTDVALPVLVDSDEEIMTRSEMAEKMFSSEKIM
Chain of UniProt Q9Y2I8 (Q9Y2I8 whole entry, looked up): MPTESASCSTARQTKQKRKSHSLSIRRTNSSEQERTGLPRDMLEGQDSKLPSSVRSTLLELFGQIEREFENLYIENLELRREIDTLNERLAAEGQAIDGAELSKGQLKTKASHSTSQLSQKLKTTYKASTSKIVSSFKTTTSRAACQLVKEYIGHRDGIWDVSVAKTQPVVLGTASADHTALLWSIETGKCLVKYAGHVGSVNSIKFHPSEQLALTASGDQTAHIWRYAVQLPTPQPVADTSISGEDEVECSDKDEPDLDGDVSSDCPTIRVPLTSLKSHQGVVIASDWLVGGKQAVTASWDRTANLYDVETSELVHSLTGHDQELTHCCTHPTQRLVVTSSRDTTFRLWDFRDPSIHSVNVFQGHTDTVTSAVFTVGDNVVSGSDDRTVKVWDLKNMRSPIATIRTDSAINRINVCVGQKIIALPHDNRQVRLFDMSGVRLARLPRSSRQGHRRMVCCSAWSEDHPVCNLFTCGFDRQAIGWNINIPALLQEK
Chain of UniProt Q9UK41 (Q9UK41 whole entry, looked up): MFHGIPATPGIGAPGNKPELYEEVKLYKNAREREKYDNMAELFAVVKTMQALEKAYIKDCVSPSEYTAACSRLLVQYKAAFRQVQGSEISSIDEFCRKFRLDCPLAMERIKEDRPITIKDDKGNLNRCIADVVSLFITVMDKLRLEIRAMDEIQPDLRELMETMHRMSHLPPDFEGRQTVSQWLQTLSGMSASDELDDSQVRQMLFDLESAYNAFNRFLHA
Chain of UniProt Q9Y6I4 (Q9Y6I4 whole entry, looked up): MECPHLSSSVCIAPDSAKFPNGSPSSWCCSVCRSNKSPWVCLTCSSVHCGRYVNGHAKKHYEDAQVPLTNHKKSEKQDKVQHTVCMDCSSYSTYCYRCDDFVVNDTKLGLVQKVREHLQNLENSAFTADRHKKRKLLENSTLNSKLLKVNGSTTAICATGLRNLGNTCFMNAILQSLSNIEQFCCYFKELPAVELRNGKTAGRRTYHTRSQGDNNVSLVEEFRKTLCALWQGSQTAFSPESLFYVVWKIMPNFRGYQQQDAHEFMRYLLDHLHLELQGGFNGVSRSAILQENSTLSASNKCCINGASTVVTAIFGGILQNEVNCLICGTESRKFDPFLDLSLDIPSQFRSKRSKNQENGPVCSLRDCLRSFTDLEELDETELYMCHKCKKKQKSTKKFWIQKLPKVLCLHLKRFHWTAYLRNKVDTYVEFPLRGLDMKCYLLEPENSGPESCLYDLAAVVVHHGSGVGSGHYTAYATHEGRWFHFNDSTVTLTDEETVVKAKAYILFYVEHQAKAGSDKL
Chain of UniProt Q01081 (Q01081 whole entry, looked up): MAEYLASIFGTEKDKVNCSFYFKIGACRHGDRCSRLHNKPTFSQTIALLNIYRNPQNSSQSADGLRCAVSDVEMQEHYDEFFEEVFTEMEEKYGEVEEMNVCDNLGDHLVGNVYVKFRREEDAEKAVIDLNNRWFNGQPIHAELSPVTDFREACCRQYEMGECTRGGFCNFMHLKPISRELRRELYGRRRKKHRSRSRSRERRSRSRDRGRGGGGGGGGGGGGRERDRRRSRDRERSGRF

Target | log2 fold change [1] | log2 fold change [2] | log2 fold change [3] | log2 fold change [4] | log2 fold change [5] | log2 fold change [6] | log2 fold change [7] | log2 fold change [8] | log2 fold change [9] | log2 fold change [10] | log2 fold change [11] | log2 fold change [12] | log2 fold change [13] | log2 fold change [14] | log2 fold change [15] | log2 fold change [16] | log2 fold change [17] | log2 fold change [18] | log2 fold change [19] | log2 fold change [20]
TXN2 (UniProt Q99757) | -0.037 | 0.051 | -0.029 | 0.082 | -0.038 | -0.089 | -0.096 | -0.027 | 0.03 | 0.083 | 0.004 | 0.04 | -0.058 | 0.004 | 0.17 | 0.031 | -0.003 | -0.034 | 0.001 | 0.068
TMTC3 (UniProt Q6ZXV5) | -0.074 | -0.118 | 0.023 | 0.001 | 0.001 | 0.038 | -0.045 | 0.03 | -0.014 | -0.034 | -0.03 | 0.028 | 0.009 | 0.009 | 0.012 | 0.009 | 0.022 | 0.006 | 0.028 | -0.019
USP3 (UniProt Q9Y6I4) | -0.173 | -0.325 | 0.04 | -0.083 | -0.051 | -0.037 | 0.063 | 0.094 | -0.077 | -0.379 (active) | 0.16 | 0.074 | -0.288 | -0.181 | -0.118 | -0.205 | 0.042 | 0.155 | -0.008 | -0.092
WASHC2C, A0A096LPC5 | 0.034 | -0.111 | -0.03 | -0.016 | 0.063 | -0.132 | 0.012 | 0.067 | 0.142 | -0.507 (active) | -0.116 | -0.09 | 0.071 | -0.02 | -0.019 | -0.121 | 0.114 | -0.02 | 0.035 | 0.052
TNNC2 (UniProt P02585) | 0.042 | 0.07 | -0.031 | -0.037 | 0.016 | 0.04 | -0.006 | 0.006 | -0.053 | -0.015 | 0.007 | 0.095 | -0.009 | -0.139 | -0.035 | 0.012 | -0.025 | -0.056 | -0.049 | 0.037
TRMT61A (UniProt Q96FX7) | 0.044 | 0.161 | 0.022 | -0.061 | 0.028 | 0.043 | -0.098 | -0.105 | 0.099 | -0.001 | -0.018 | -0.002 | 0.134 | 0.08 | -0.038 | 0.138 | 0.286 | 0.02 | -0.03 | 0.039
WDR43 (UniProt Q15061) | 0.029 | -0.029 | -0.04 | -0.026 | 0 | 0.036 | 0.004 | -0.025 | -0.04 | 0.192 | 0.031 | 0.014 | 0.062 | -0.045 | 0.001 | 0.101 | 0.07 | -0.002 | -0.009 | -0.007
U2AF1 isoform 2 (UniProt Q01081) | -0.217 | -0.57 (active) | 0.051 | -0.02 | 0.015 | -0.015 | 0.071 | -0.007 | -0.021 | -0.036 | -0.027 | -0.062 | -0.064 | 0.042 | -0.104 | -0.086 | 0.045 | -0.009 | 0.041 | -0.075
WDR37 isoform 2 (UniProt Q9Y2I8) | 0.078 | -0.022 | -0.005 | -0.049 | 0.007 | -0.049 | -0.004 | 0.078 | 0.246 | -0.005 | -0.094 | -0.01 | 0.207 | -0.019 | -0.077 | 0 | 0.064 | -0.108 | 0.084 | -0.007
WDR41 (UniProt Q9HAD4) | -0.169 | -0.282 (active) | -0.056 | 0.061 | -0.026 | -0.043 | 0.012 | 0.007 | -0.076 | -0.115 | 0.071 | -0.037 | -0.014 | -0.054 | -0.046 | -0.007 | 0.015 | -0.031 | 0.008 | 0.036
TMEM87B (UniProt Q96K49) | -0.088 | -0.148 | 0.092 | 0.018 | 0.002 | -0.103 | -0.016 | 0 | -0.143 | -0.436 (active) | -0.072 | 0.013 | -0.046 | -0.099 | -0.019 | 0.044 | -0.016 | -0.123 | 0.03 | 0.149
UHRF1BP1 (UniProt Q6BDS2) | 0.137 | 0.131 | 0.036 | -0.067 | -0.013 | -0.105 | 0.012 | 0.019 | -0.09 | 0.211 (active) | 0.011 | 0.049 | -0.043 | 0.016 | -0.013 | -0.064 | -0.007 | 0.048 | -0.012 | 0.017
UBAP2L isoform 1 (UniProt Q14157) | -0.026 | -0.417 | 0.046 | -0.005 | 0.059 | 0.026 | -0.004 | 0.001 | 0 | -0.023 | -0.001 | 0.063 | -0.092 | -0.016 | 0.038 | -0.02 | -0.017 | -0.073 | -0.014 | -0.015
TRMT10C (UniProt Q7L0Y3) | -0.161 | -0.416 (active) | 0.07 | 0.046 | -0.064 | -0.057 | 0.018 | 0.021 | 0.008 | 0.003 | -0.129 | -0.013 | -0.126 | -0.064 | -0.024 | -0.055 | -0.011 | 0.042 | 0.041 | -0.056
VPS28 (UniProt Q9UK41) | -0.057 | -0.3 (active) | 0.032 | 0.09 | 0.001 | -0.048 | 0.011 | 0.102 | -0.038 | -0.139 | -0.101 | -0.078 | -0.135 | 0.072 | 0.043 | -0.172 | -0.044 | -0.046 | 0.082 | -0.033
UBA1 (UniProt P22314) | -0.236 | -0.543 (active) | 0.133 | 0.044 | -0.098 | -0.008 | 0.115 | 0.132 | 0.023 | -0.02 | -0.048 | -0.17 | -0.127 | -0.052 | 0.015 | -0.058 | -0.019 | 0.055 | 0.149 | -0.057
